The whole screen tested about 85,000 compounds, of which about 440 (0.52%) showed an effect of 50% or more. This excerpt belongs to a sample that is enriched for strong results.
Assay: In vitro enzyme assay to detect hydrolysis of chlorophenol red-beta-D-[…] directly proportional to the number of Toxoplasma stably expressing beta-galactosidase
Type: functional, organism-based, Toxoplasma gondii
Parameters: scale not given: in the data most compounds retested in dose-response had high values

Row | SMILES | Percent Effect (50 µM) | Percent Effect (10 µM)
1 | COc1cccc(CNCC2CCOC2)c1 (stereo unspecified) | 52.55% | –
2 | CN(C)S(=O)(=O)N1CC(=O)NCC1(C)C | 14.19% | –
3 | CN(C)CCNCC1CCOC(C)(C)C1 (stereo unspecified) | – | 12.77%
4 | CC(=O)Nc1ncc(S(=O)(=O)Nc2cccc(O)c2)s1 | – | 62.29%
5 | Cc1nc(C)c(C(=O)NCc2ncoc2C)s1 | -1.836% | –
6 | Cc1occc1-c1nc(-c2cccc(CN3CCOCC3)c2)no1 | – | 55.09%
7 | CCc1nc(C(=O)N2CCOCC2CC(=O)c2ccccc2)c[nH]1 (stereo unspecified) | – | 0.2818%
8 | CN(C)C(=O)C1CCN(Cc2ccccc2F)CC1 | -0.8921% | –
9 | O=C(COc1ccccc1)NCCn1ccnc1 | -5.476% | –
10 | O=C1CNCN1Cc1ccccc1 | 2.533% | –
11 | O=C(Nc1ccc2c(c1)OCO2)N1CCOCC1 | -3.838% | –
12 | CCn1cc(CN(C)S(=O)(=O)c2cnn(C)c2)cn1 | – | 10.44%
13 | CCS(=O)(=O)CCNC1CCN(c2nc3ccc(Cl)cc3s2)CC1 | – | 6.923%
14 | O=C(CN1CCNCC1)c1ccccc1Cl | -6.338% | –
15 | COc1ccc(Cl)cc1C(=O)NCc1cnn(C)c1C | – | -4.944%
16 | OCCNCCNCc1ccc(-c2ccccc2Cl)o1 | 33.01% | –
17 | COCCNC(=O)CCC1CCN(CCCSC)CC1 | 11.51% | –
18 | c1cncc(CCNCc2cccc3c2OCCO3)c1 | -5.823% | –
19 | CC(C)(C)c1cc(NC(=O)CN2CCC(O)CC2)on1 | -5.429% | –
20 | CCN1CCc2nc(NC(=O)c3ccncc3)sc2C1 | 61.16% | –
21 | O=C1CC[C@@H](CO)N1 | -0.2195% | –

Row | SMILES | Percent Effect (50 µM) | Percent Effect (10 µM)
22 | COc1cccc(CO)n1 | -5.543% | –
23 | CC(=O)N[C@H]1CCO[C@@H](c2cccc(NC(=O)c3cccc(F)c3)c2)C1 | – | 20.53%
24 | O=C(NC1CCCSC1)N[C@H](CO)Cc1ccccc1 (stereo partly specified) | 1.879% | –
25 | CCn1nc(C)c2nc(C(C)C)nc(NCCCn3cccn3)c21 | – | 57.58%
26 | N#Cc1ccc(N2CCOC2=O)nc1 | 0.2325% | –
27 | Cc1cc(C)n(CCC(=O)NCc2ccccn2)n1 | -3.878% | –
28 | Cl.NC1CCc2nc(-c3cccnc3)nc(Nc3ccc(F)cc3)c2C1 (stereo unspecified) | – | 24.29%
29 | Cc1nn(C)c(C)c1NC(=O)N1CCSCC1 | -12.54% | –
30 | CCN(CCNS(=O)(=O)N1CCOCC1)C(=O)OC(C)(C)C | – | 51.95%
31 | Cc1ccc(S(=O)(=O)NCC2(O)CCOc3ccccc32)s1 (stereo unspecified) | – | 3.665%
32 | O=C(NCC(O)C1CCCCC1)[C@@H](O)c1ccccc1 (stereo partly specified) | -2.815% | –
33 | COc1cc(CN)ccc1OCC(N)=O | 19.26% | –
34 | CC(=O)c1ccc(OCC(O)CNC2CCCC2)cc1 (stereo unspecified) | 6.61% | –
35 | COc1ccc(F)c(CN(CCCn2ccnc2)Cc2ccc(C)s2)c1.O=C(O)CC(O)(CC(=O)O)C(=O)O | – | 53.53%
36 | NCC(CO)Cc1ccsc1 (stereo unspecified) | -1.079% | –
37 | CCC(CC)NC(=O)CSc1nnc(N)n1C | -0.697% | –
38 | CN(C(=O)CC(N)c1ccccc1)c1cccc(F)c1 (stereo unspecified) | 3.1% | –
39 | N#Cc1cc(F)c(S(=O)(=O)NCCN)c(F)c1 | -7.913% | –
40 | NC(=O)C1CCN(CC(=O)Nc2ccc(F)cc2)CC1 | -2.359% | –
41 | NC(=O)C1CCN(CCOc2ccccc2F)CC1 | -5.356% | –
42 | CN(CCOc1ccc(Cl)cc1)CCC(N)=O | -5.352% | –

Row | SMILES | Percent Effect (50 µM) | Percent Effect (10 µM)
43 | CCS(=O)(=O)CCN(C)C(=O)Nc1cc(F)cc(Cl)c1 | 0.02752% | –
44 | CNc1ncc2c(n1)CN(CCc1ccc(Cl)cc1)C2=O | – | -35.33%
45 | O=C(NC1CCCC1)c1cnccn1 | 54.91% | –
46 | CCc1nnc(Nc2cc(C)nc(C3CCN(c4ncccn4)C3)n2)s1 (stereo unspecified) | – | 8.527%
47 | CC(C)(C)CC1CCCN1S(N)(=O)=O (stereo unspecified) | -15.84% | –
48 | CN(CCC#N)CC1CCN(CCO)CC1 | -6.076% | –
49 | CC(=O)Nc1ncc(S(=O)(=O)Nc2cccc(C)c2)s1 | – | 60.94%
50 | C1Cc2nc(CCNc3nc(C4CC4)nc4c3CCNCC4)sc2C1 | – | 77.67%
51 | COC(=O)c1cnc(F)cn1 | 53.27% | –
52 | NC(=O)COc1ccc(CNCCn2cccn2)cc1 | 11.26% | –
53 | Cn1cccc1C(=O)N1C[C@@H](OCc2cccnc2)[C@H]2OCCC[C@H]21 | – | 1.724%
54 | COc1ccc(OCCc2sc(C3(O)CCCNCC3)nc2C)cc1.Cl (stereo unspecified) | – | 31.45%
55 | Cc1ccc(C(=O)N2CCN(C(C)C(N)=O)CC2)s1 (stereo unspecified) | 98.87% | –
56 | Cc1cccc(CN(CCO)Cc2nccn2C)n1 | 18.88% | –
57 | CNC(=O)Cc1cccs1 | 0.3815% | –
58 | O=C(C1CC1)N1CCC(Oc2cccnc2)C1 (stereo unspecified) | 1.461% | –
59 | C=C(Br)CN1CCN(CCNC(=O)C2CCC2)CC1 | -27.84% | –
60 | CC(=O)NCCCS(=O)(=O)c1ncccc1Cl | 60.86% | –
61 | CC(C)C(NC(=O)c1ccco1)C(=O)N1CCOCC1 (stereo unspecified) | -3.141% | –
62 | NC(c1ccccc1)C1(CO)CCC1 (stereo unspecified) | 8.034% | –
63 | CC1(c2ccccc2)CCCN(Cc2cncn2C2CC2)C1 (stereo unspecified) | – | 20.67%

Row | SMILES | Percent Effect (50 µM) | Percent Effect (10 µM)
64 | CN(C)c1cc(CNC(=O)c2nccnc2N)ccn1 | 58.76% | –
65 | N#CC[C@@H](N)c1ccccc1 | -6.546% | –
66 | CCN1CC2(CC1=O)CN(Cc1cccs1)CCN(C(=O)C(C)C)C2 (stereo unspecified) | – | -4.777%
67 | C[C@H](N)c1ccc(F)cc1OC(F)F | 1.744% | –
68 | CC(CCc1ccc(O)cc1)NCCN1CCOCC1 (stereo unspecified) | -1.81% | –
69 | O=c1cc(-c2cc(O)cc(CCC3CCCCN3)c2)cc[nH]1 (stereo unspecified) | – | 0.1729%
70 | Cn1nccc1C(=O)Nc1cnn(CC(F)(F)F)c1 | -29.38% | –
71 | Cn1nc2c(cc1=O)CN(c1ncnc3ccsc13)CC2 | – | 82.27%
72 | CCC(C)C(=O)Nc1nccs1 (stereo unspecified) | -54.41% | –
73 | Cc1csc(S(=O)(=O)NCCCOCC2CCCO2)n1 (stereo unspecified) | -3.897% | –
74 | CCN(CC)S(=O)(=O)N1CCNCC1 | -3.294% | –
75 | CN1N=C(C(=O)NCCn2cccc2)CCC1=O | 4.885% | –
76 | CCNc1ncc2c(n1)CN(c1ccc(CC)cc1)C2=O | – | 62.15%
77 | CC(C)NC(C1CCNCC1)[C@H]1C[C@H](O)C1 (stereo partly specified) | 23.17% | –
78 | O=C(NCc1ccnc(NC2CC2)c1)C1CCCCC1 | 17% | –
79 | O=C(CN1CCCC(c2noc(C3CC3)n2)C1)N1CCCC1 (stereo unspecified) | – | 4.609%
80 | Cc1nc2cc(C3CCN(Cc4ccccc4F)C3)nn2c(O)c1C (stereo unspecified) | – | 15.76%
81 | Clc1ccccc1C1(c2ccnc(-c3ncccn3)n2)CCNCC1 | – | 5.922%
